Rows were chosen to be rich in hits. Some 1.5% of all compounds tested hit in one or more screens of this group.
Epigenetic reg = epigenetic control regulation, reporter derepression. murine LDR cells, GFP reporter derepression, 30 h. Potency, µM (top dose mostly 53.9 µM), most hits filed as activators. hit rate 0.2% among 280,000; note: nearly all actives have a fitted effect of over 60% in size
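GFP-positive cell count by laser-scanning cytometry (objects 20–120 um) after 30 h, 37 C compound exposure of murine LDR cells; reporter is CMV-GFP integrated at a silenced locus, inducible by HDAC or DNMT inhibitors.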
HTT ATP protect = protects HTT-Q103 PC12 cells, measured by ATP | PC12 HTT-Q103 induced, cytoprotection, ATP luminescence, 40 h | AID 1471 | Potency, µM (highest dose often 56.4 µM), hits mostly activators | hit rate 0.14% among 230,000; note: nearly all actives have a fitted effect of over 45% in size
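Cells were plated at 1500 per well in phenol red-free DMEM with 5% equine and 5% calf serum. Tebufenozide (100 nM final) and compounds were added, then ATPlite reagent, and luminescence was read.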
HttQ103 aggreg = reduces HttQ103-GFP aggregates in PC12 cells; PC12 HttQ103-GFP aggregates, Acumen cytometry, 40 h; Potency, µM (highest dose often 46.1 µM), usual class: inhibitors; hit rate 1.1% among 220,000; AID 1688; note: nearly all actives have a fitted effect of over 60% in size
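Quantitative HTS on tebufenozide-induced (100 nM) PC12 cells stably expressing polyQ103 Huntingtin exon 1–GFP. Reduction of bright GFP aggregates, detected by laser scanning cytometry after lysis, identified actives across the titration.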
NPSR antag = neuropeptide S receptor (human) antagonism, cAMP; CHO-NPSR cells, cAMP TR-FRET, antagonist mode; Potency, µM (titrated, usually from 38.3 µM), actives largely listed as inhibitors; hit rate 1% among 220,000; note: nearly all actives have a fitted effect of over 50% in size
Target sequence (Q6W5P4 whole entry, looked up): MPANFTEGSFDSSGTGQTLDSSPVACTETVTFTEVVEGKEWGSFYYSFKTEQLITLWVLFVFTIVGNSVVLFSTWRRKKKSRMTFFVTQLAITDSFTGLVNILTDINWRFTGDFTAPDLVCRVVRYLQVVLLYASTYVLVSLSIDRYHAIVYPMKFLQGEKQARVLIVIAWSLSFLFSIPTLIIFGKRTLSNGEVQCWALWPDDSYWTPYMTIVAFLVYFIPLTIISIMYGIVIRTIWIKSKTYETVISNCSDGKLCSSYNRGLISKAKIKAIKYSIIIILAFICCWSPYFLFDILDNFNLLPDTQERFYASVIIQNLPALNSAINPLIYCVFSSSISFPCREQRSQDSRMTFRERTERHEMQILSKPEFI
Lamin A splicing = modulators of lamin A splicing. HeLa LMNA splicing GFP/RFP minigene ratio, 48 h. Potency, µM (titrated, usually from 46.1 µM), most hits filed as inhibitors. hit rate 0.01% among 200,000. AID 1487; active = well fitted inhibition curve with a large enough effect in the signal ratio, with a control signal flat, not every such curve was filed as active; inconclusive = small, poorly fitted or top-dose-only effect, or effect the other way, or a change in a side signal; the % refers to the signal ratio
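S3 HeLa stable clones carrying a lamin A-EGFP splicing minigene plus DsRed2 were seeded at 600 cells/well in Opti-MEM with 2% FBS, pin-dosed and incubated 48 h at 37°C. Acumen cytometry (488 nm) gave the GFP/RFP total-intensity ratio.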
Numbers stand for hits; ! = not active in a repeat; [ ] = dose if it differs, or a comment. Unless noted, calls come from the whole dose curve; as a rule, active = well fitted curve in the direction sought with a large enough effect; inconclusive = small, poorly fitted or top-dose-only effect, or another doubt; inactive = no such curve, though single readings can be large; an effect the other way counts as inactive or inconclusive.

`COc1ccc(-c2cnc(N)nc2-c2ccc(OC)cc2O)cc1` gave Epigenetic reg inactive, HTT ATP protect inconclusive, HttQ103 aggreg 11µM, NPSR antag inactive and Lamin A splicing inactive.
Oc1ccc(/C=N/Nc2nccnc2Cl)c(O)c1 was read as Epigenetic reg inactive, HTT ATP protect inactive, HttQ103 aggreg inactive[9.22 µM], NPSR antag inactive and Lamin A splicing inconclusive.
CCOC(=O)/C(C)=N/Nc1nc(-c2ccc(NC(C)=O)cc2)cs1 was read as Epigenetic reg inactive, HTT ATP protect inactive[10 µM], HttQ103 aggreg inactive[9.22 µM] and NPSR antag inactive.
For COc1ccc(CNC(=O)CCc2nnc3n(C)c(=O)c4sccc4n23)cc1 the results were Epigenetic reg inactive.
For CSc1nc2ccccc2n1Cc1c(Cl)cccc1Cl the results were Epigenetic reg inactive, HTT ATP protect inactive, HttQ103 aggreg 11.2µM, NPSR antag inactive and Lamin A splicing inactive.
Screening CC(=O)c1cccc(NC(=O)Cn2c(-c3cncs3)nc3ccccc32)c1 returned Epigenetic reg inactive.
For CCOC(=O)CCN1CCN(C(=O)c2ccc(-n3c(=O)c(=O)[nH]c4ccccc43)cc2)CC1 the results were Epigenetic reg inactive.
CCC(C)Nc1nc2c(c(=O)[nH]c(=O)n2C)n1Cc1ccc(F)cc1 (configuration not stated) was read as Epigenetic reg inactive.
`O=C(C1CCCN(S(=O)(=O)c2cccc3nonc23)C1)N1CCN(c2ccccc2Cl)CC1` (configuration not stated) gave Epigenetic reg inactive, HttQ103 aggreg inactive, NPSR antag inactive and Lamin A splicing inconclusive.
Screening Cc1cc(C)cc(-n2c(C)cc(C(=O)C(=O)Nc3ccccc3F)c2C)c1 returned Epigenetic reg inactive.
`CC(C)c1[nH]nc2c1C(c1cccc(OC(=O)N3CCOCC3)c1)C(C#N)=C(N)O2` (configuration not stated) gave Epigenetic reg inactive, HTT ATP protect inactive, HttQ103 aggreg 3.16µM, NPSR antag inactive and Lamin A splicing inactive.
`COc1ccc(-c2cc(C(F)(F)F)nc(S(=O)(=O)CCCC(=O)Nc3cc(C)on3)n2)cc1OC` gave Epigenetic reg inactive, HTT ATP protect inactive, HttQ103 aggreg inconclusive, NPSR antag inactive and Lamin A splicing 3.98µM.
For CCCCC1C(=O)N(c2ccccc2)N(c2ccc(O)cc2)C1=O (configuration not stated) the results were Epigenetic reg inconclusive and HTT ATP protect 2.24µM.
`O=C(NC1CCCCCCC1)c1cc(COc2ccc3ncccc3c2)on1` gave Epigenetic reg inactive, HTT ATP protect inactive, HttQ103 aggreg 3.2µM, NPSR antag inactive and Lamin A splicing inconclusive.
CCOC(=O)COc1ccc2ccccc2c1/C=C/[N+](=O)[O-] was read as Epigenetic reg inconclusive, HTT ATP protect inactive[10 µM], HttQ103 aggreg inactive, NPSR antag inconclusive and Lamin A splicing inconclusive.
For Cc1cc(=O)[nH]c(SCC(=O)Nc2cccc3ccccc23)c1C#N the results were Epigenetic reg inactive, HTT ATP protect inactive, HttQ103 aggreg 3.16µM, NPSR antag inactive and Lamin A splicing inconclusive.
Cc1ccc(-n2c(-c3ccccc3)c[n+]3c2CCc2ccccc2-3)c(C)c1 was read as Epigenetic reg inactive, HTT ATP protect inactive, HttQ103 aggreg 3.16µM, NPSR antag inactive and Lamin A splicing inconclusive.
CCN(CC)CCCNC(=O)C(C)n1nc(C)n2c(cc3occc32)c1=O (configuration not stated) was read as Epigenetic reg inactive.
Screening CC(OC(=O)c1ccccc1Br)C(=O)Nc1nc(-c2cccc([N+](=O)[O-])c2)cs1 (configuration not stated) returned Epigenetic reg inactive, HTT ATP protect inactive[10 µM], HttQ103 aggreg inactive, NPSR antag inactive and Lamin A splicing inactive.
CN(C)c1ccc(NS(=O)(=O)c2cc(Cl)ccc2Cl)cc1 was read as Epigenetic reg inactive, HTT ATP protect 0.79µM, HttQ103 aggreg inconclusive, NPSR antag inactive and Lamin A splicing inactive.
Screening COc1cccc(CCNC(=O)c2cnc3sc(N4CCOCC4)nn3c2=O)c1 returned Epigenetic reg inactive.
Screening Cc1noc(C)c1-c1cncnc1NCCN1CCOCC1 returned HTT ATP protect inactive and Lamin A splicing inactive.
CC1C/C(=C/c2cccn2C)C(=O)/C(=C/c2cccn2C)C1 (configuration not stated) was read as Epigenetic reg 11µM, HTT ATP protect inactive, HttQ103 aggreg inactive, NPSR antag inconclusive and Lamin A splicing inconclusive.
Cc1cccc(NC(=O)c2cccs2)n1 was read as Epigenetic reg inactive, HTT ATP protect inactive[10 µM], HttQ103 aggreg inactive, NPSR antag inactive and Lamin A splicing inactive.
`O=C(Oc1c(CN2CCOCC2)cc(Cl)c2cccnc12)c1ccc(F)cc1` gave Epigenetic reg inconclusive, HTT ATP protect inactive[10 µM], HttQ103 aggreg 1µM, NPSR antag 5µM and Lamin A splicing inconclusive.
CCCN(CCC)C(=O)[C@@H](CCC(=O)O)NC(=O)c1ccccc1 was read as Epigenetic reg inactive, HTT ATP protect inactive, HttQ103 aggreg inactive and Lamin A splicing inconclusive.
`O=C(Nc1cccc(C(F)(F)F)c1)N1CCC(c2nc(-c3ccc(F)cc3)no2)CC1` gave Epigenetic reg inactive, HTT ATP protect inactive[10 µM], HttQ103 aggreg 22.4µM, NPSR antag inactive and Lamin A splicing inconclusive.
For O=C(Nc1nc(-c2ccccn2)cs1)c1ccc(Cl)s1 the results were Epigenetic reg 22.4µM, HTT ATP protect inactive[10 µM], HttQ103 aggreg 0.891µM, NPSR antag inactive and Lamin A splicing inconclusive.
Screening O=S(=O)(NC1CC1)c1ccc(S(=O)(=O)N2CCCC(c3nc(-c4cccnc4)no3)C2)cc1 (configuration not stated) returned Epigenetic reg inactive, HTT ATP protect inactive[10 µM], HttQ103 aggreg 11.2µM, NPSR antag inactive and Lamin A splicing inconclusive.
`CN(CCOc1ccccc1)c1ccc(S(=O)(=O)N2CCCCC2)cn1` gave Epigenetic reg inactive, HTT ATP protect inactive, HttQ103 aggreg inactive, NPSR antag inactive and Lamin A splicing inconclusive.
CC[C@H](C)C(=O)O[C@H]1CCC=C2C=C[C@H](C)[C@H](CC[C@@H]3C[C@@H](O)CC(=O)O3)[C@H]21 was read as Epigenetic reg inactive, HTT ATP protect inactive[10 µM], HttQ103 aggreg inconclusive, NPSR antag 16µM! and Lamin A splicing inactive.
Screening COC(=O)c1ccc(Cl)cc1NC(=O)N1CC=C(c2c[nH]c3ccccc23)CC1 returned Epigenetic reg 28µM.
CCOC(=O)c1ccc(NC(=O)N2CCN(CCc3ccccc3)CC2)cc1 was read as Epigenetic reg inactive, HTT ATP protect inactive[0.074 µM], HttQ103 aggreg inactive, NPSR antag inactive and Lamin A splicing inactive.
`CCOC(=O)c1cc2c(=O)n3ccccc3nc2n(Cc2ccco2)c1=NC(=O)c1cccc(Br)c1` gave Epigenetic reg inactive and Lamin A splicing inactive.
Screening CCOC(=O)/C(=N/Nc1ccccc1)Sc1nnnn1-c1ccc(C)cc1 returned Epigenetic reg inactive, HTT ATP protect inactive[10 µM], HttQ103 aggreg inactive, NPSR antag inactive and Lamin A splicing inactive.
Screening Cc1ccc(C(=O)N/N=C/c2cccc(OC(=O)/C=C/c3ccco3)c2)cn1 returned Epigenetic reg inactive, HTT ATP protect inactive[10 µM], HttQ103 aggreg inactive[9.22 µM], NPSR antag inactive and Lamin A splicing inactive[9.22 µM].

Assay outcomes: PubChem, National Center for Advancing Translational Sciences (NCATS)
